FXN GAA850 act = frataxin GAA850 promoter activation | HEK293 lucGAA850 FXN promoter luciferase reporter, 24 h; percent of 10 µM SAHA response | activation, % at 6 µM | 0.56% of 360,000 active | AID 540364;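 active = activation above the average of all compounds screened plus 3 SD, cutoff fixed separately per campaign, cut at about 7.5% in these data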;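 also: 0% = DMSO wells and 100% = 10 µM SAHA wells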
HSF1 inhib = HSF1 inhibition; 0.77% of 300,000 active; NIH3T3-HGL HSE-luciferase, MG132-induced, luminescence 8 h; stronger effect = lower value; activity change, negative = inhibition, % at 7.5 µM (by protocol);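 active = more than half of replicate wells show activity change below -50%, luminescence cut by over half; inconclusive = some wells, but at most half, below -50%; inactive = no replicate well below -50%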;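 also: luciferase reports HSF-1 transcriptional activity via heat shock element; 0% = median of DMSO wells and -100% = zero luminescence signal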
HSP90 inh = inhibitors of HSP90 luciferase refolding in rabbit reticulocyte lysate; luciferase refolding luminescence, 3 h; inhibition, % at 5.6 µM; 0.91% of 290,000 active; AID 1789;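 active = inhibition above the screen-wide mean plus 3 SD, computed separately per campaign, cut at about 16% in these data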;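 also: 0% = DMSO wells and 100% = 60 µM geldanamycin wells; inhibitors lower the luminescence because luciferase stays unfolded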
HSF1 activator = increases HSF-1 driven luciferase reporter signal | NIH3T3-HGL HSF-1 luciferase reporter, MG132, 8 h; 100% = twice DMSO control signal | 1.7% of 300,000 active | activation, % at 9 µM;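 active = mean replicate activation of at least 50% with a set share of replicates each reaching 50%; inconclusive = only one of those two conditions met; inactive = mean below 50% and too few replicates reaching it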;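 also: 0% = median of the neutral control wells and 100% = twice that signal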
AHR activator = human AHR activation. AHR-responsive luciferase reporter cells, luminescence. activation, % at 5 µM. 2.5% of 320,000 active. AID 2796; in the data active = activation above about 47%;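 also: 0% = vehicle wells and 100% = reference agonist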
NR0B1 inh = inhibitors of human orphan nuclear receptor DAX1 (NR0B1). P51843. HEK293 Gal4-DAX1 luciferase reporter, luminescence. inhibition, % at 6.75 µM. 0.99% of 340,000 active. AID 504766;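 active = inhibition above the mean over all tested compounds plus 3 SD, cut at about 4.2% in these data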;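 also: 0% = DAX1-transfected cells with DMSO and 100% = empty-vector control cells with DMSO; inhibition shows as a rise in luminescence from relieved DAX1 repression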
Target sequence (P51843 207-470 limits assumed): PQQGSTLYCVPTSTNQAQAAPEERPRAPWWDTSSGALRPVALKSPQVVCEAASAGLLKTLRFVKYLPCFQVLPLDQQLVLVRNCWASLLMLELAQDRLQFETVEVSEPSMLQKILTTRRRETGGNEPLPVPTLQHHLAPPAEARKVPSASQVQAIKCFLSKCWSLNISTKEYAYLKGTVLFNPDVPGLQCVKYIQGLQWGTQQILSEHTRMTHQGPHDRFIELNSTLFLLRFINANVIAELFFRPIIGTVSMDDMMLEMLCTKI
Starred values were filed as active, the others as inactive; ? = inconclusive; . = no result given. A selection: hits, their analogues and other compounds. The true share with any hit is near 5.9%.

SMILES	FXN GAA850 act	HSF1 inhib	HSP90 inh	HSF1 activator	AHR activator	NR0B1 inh
COCCCNC(=O)c1ccc2sc(C3=C[C@@H](O)[C@@H](O)[C@@H](CO)O3)nc2c1	1	.	.	.	.	.
C=CCOc1cccc(C(=O)N2CCC(CCC(=O)NC3CC3)CC2)c1	0	-5	-4	-1	2	0
Cc1sc2nc(CSCC(=O)Nc3ccc(C(F)(F)F)cc3)[nH]c(=O)c2c1C	6	.	.	.	59*	0
COC(=O)CSc1nc2cc(C)ccc2cc1C#N	5	38	-4	65*	-2	4.4*
CCOc1ccc(OCc2cccc(C(=O)O)c2)cc1	-2	-93*	.	-94	-17	-6
O=C(Cc1ccc(Cl)cc1)Nc1ccc(S(=O)(=O)Nc2ncccn2)cc1	2	-1	-1	15	1	1
O=C(CCn1c(=O)oc2ccc(Cl)cc21)NCCCN1CCOCC1	-1	-4	2	0	2	0
COc1cc(CC(=O)N2CCN(S(=O)(=O)c3ccc(C(C)C)cc3)CC2)cc(OC)c1OC	-4	.	.	.	.	1
Oc1ccc(C2C[C@H]3CC[C@@H]2C3)cc1O (stereo partly specified)	2	80	-4	90*	2	-2
COc1cccc(CN(C(=O)c2cnccn2)C(C(=O)NC2CCCCC2)c2cc(OC)c(OC)c(OC)c2)c1 (stereo unspecified)	-1	-6	-5	-12	1	0
CC(C)CC1C(=O)N(Cc2cn(CC3CCCCC3)nn2)CCS(=O)(=O)N1Cc1ccc(-c2ccncc2)cc1 (stereo unspecified)	0	.	.	.	.	0
c1ccc(N2CCN(c3nc4ccccc4n4nnnc34)CC2)cc1	-1	3	4	15	73*	0
CN1CCN(CCNC(=O)Cn2c(=O)c3cccn3c3ccc(F)cc32)CC1	3	8	-6	9	4	0
CC12CN(C(=S)Nc3ccccc3)CC(C)(CN(C(=S)Nc3ccccc3)C1)C2=O	5	28	-3	74*	-1	0
CCCCC(=O)Nc1ccc(C(=O)NCCc2ccc(S(N)(=O)=O)cc2)cc1	0	-68*	2	-73	2	-1
NC(=O)c1ccc[n+](Cc2ccc(-c3ccccc3)cc2)c1	0	-6	-2	-7	1	0
COc1ccc(CN2C(=NC(=O)C3CCCCC3)SC3CS(=O)(=O)CC32)cc1 (stereo unspecified)	0	4	4	0	6	1
COc1ccccc1NC(=O)c1[nH]c(C)c(C(C)=O)c1C	0	-3	0	-9	55*	2
O=C(Nc1ccc(F)cc1F)Nc1ccc(F)cc1F	4	6	0	34	-3	-2
O=C(OCc1csc(-c2ccccc2)n1)c1cccs1	7	52	2	91*	9	1
O=C(COC(=O)c1c[nH]c2ccccc12)NCc1ccccc1	4	.	.	.	.	4.7*
CCc1nc2c(sc3nc4c(cc32)COC(C)(C)C4)c(=O)n1Cc1ccccc1	3	-2	1	4	5	0
O=S(=O)(Nc1cccc(-c2cn3c(n2)SCC3)c1)c1ccccc1	0	2	-1	-6	7	0
CC(=O)NC(c1ccc(F)c(F)c1)c1nc(-c2ccncc2)cs1 (stereo unspecified)	2	.	.	.	.	.
COc1ccc2[nH]c(C(=O)Nc3ccc(F)cc3Br)cc2c1	4	-8	-1	7	50*	3
SMILES	FXN GAA850 act	HSF1 inhib	HSP90 inh	HSF1 activator	AHR activator	NR0B1 inh
O=C(Nc1ccc(Cl)cc1)c1cncs1	1	1	-2	2	68*	1
O=C(/C=C/c1ccccc1[N+](=O)[O-])Oc1ccccc1	.	-11	-3	0	10	.
Cc1c(/C=N/NC(=O)c2cc(C(C)(C)C)[nH]n2)c2ccccc2n1C	1	-9	-4	3	73*	1
Cc1ccc(Cl)c2c1=NC(=O)C=2c1[nH]c(=S)[nH]c1O	2	58	-1	126*	14	0
Cc1ccc(S(=O)(=O)N/N=C/c2ccc(C#N)cc2)cc1	2	-1	-2	10	1	0
COc1cccc(Nc2ncnc3sc(C)cc23)c1	4	33	-6	69*	16	0
O=C(Nn1cnnc1)c1ccc(Cl)cc1	0	-1	-2	4	0	1
O=C(NC1CCCCC1)Oc1ccccc1	-1	-1	10	22	-3	6.9*
COc1ccc(NC(=O)c2cc(Br)ccc2Cl)c(OC)c1	2	-2	-3	-1	107*	0

Source: PubChem BioAssay
